Values without a mark were called inactive. Calls come from the whole dose curve; as a rule, active = well fitted cell-killing curve with a large enough effect; inconclusive = small, poorly fitted or top-dose-only effect; inactive = flat fitted curve, though single readings scatter.
Assay: Cell Viability - LYMP1-002 - Assay at 24 hr (AID 993)
Details: LYMP1-002 lymphoblastoid cells viability; series mostly up to 92.2 µM; activity change, negative = cytotoxicity: at the top concentration
From the text: NIH Chemical Genomics Center [NCGC]
NIH Molecular Libraries Screening Centers Network [MLSCN]
National Institutes of Environmental Health Sciences [NIEHS]
National Toxicology Program [NTP]
We have developed a 1536-well cell-based assay for quantitative high throughput screening (qHTS) against a number of cell lines to determine in vitro cytotoxicity of small molecules. This particular assay uses a human lymphoblastoid cell line (LYMP1-002) purchased from Coriell Institute for Medical Research.
NCGC Assay Protocol Summary:
The CellTiter-Glo luminescent cell viability assay (Promega) is a homogeneous method to measure the number of viable cells in culture. The end point readout of this assay is based on quantitation of intracellular ATP, an indicator of metabolic activity, using the luciferase reaction. Luciferase catalyzes the oxidation of beetle Luciferin to oxyluciferin and light in the presence of ATP. The luminescent signal is proportional to amount of ATP present.
Using the CellTiter-Glo luminescent cell viability assay, the amount of cellular ATP was measured in the lymphoblastoid cell line with complete culture medium following compound treatment for 24 hours. The assay was performed in opaque white Kalypsys 1536-well plates. In the screen, tetraoctylammonium bromide was used as positive control. Library compounds were measured for their ability to cause acute toxicity in the cell line, as reflected by a decrease in intracellular ATP levels, in a concentration-dependent manner. […] AC50 values were determined from concentration-response data modeled with the standard Hill equation.
qHTS protocol for CellTiter Glo lymphoblastoid cellular assay
[Step] [Parameter] [Value] [Description]
1. Reagent; 5 uL; 2500 lymphoblastoid cells/well
2. Time; 5 hr; 37 C incubation
4. Controls; 23 nL; Tetraoctylammonium bromide 6.4pM to 92 uM
5. Time; 24 hr; 37 C incubation
6. Reagent; 5 uL; CellTiter Glo reagent
7. Time; 30 min; Room Temperature
8. Detection; Luminescence; Viewlux plate reader
Keywords: cell viability, cytotoxicity, lymphoblastoid cell line, luminescence, NTPHTS, NTPHTS_NCGC, NIEHS, DSSTox, MLSMR, MLSCN, NIH Roadmap, qHTS, NCGC
% is set by controls: 0 for no effect and ±100 for the full control effect.

For `Nc1ccc(Cl)cc1[N+](=O)[O-]`, which “activity change, negative = cytotoxicity” value is on record?
The value was 1.65%.

For `Cc1ccccc1C(N)=O`, which “activity change, negative = cytotoxicity” value is on record?
The value was 1.29%.

For `CCCCCCCCCCCCOCC1CO1` (stereo not given), which “activity change, negative = cytotoxicity” value is on record?
The value was -2.86%.

For `CCCCCNCCCCC`, which “activity change, negative = cytotoxicity” value is on record?
The value was 0.56%.

With `NC(=O)/N=N/C(N)=O` as the compound, how does the “activity change, negative = cytotoxicity” value read?
The value was 1.23%.

Which “activity change, negative = cytotoxicity” value does the source give for `COC(=O)c1ccccc1` here?
The value was 4.16%.

With `C=C(C)C1CC=C(C)C(OC(C)=O)C1` (stereo not given) as the compound, how does the “activity change, negative = cytotoxicity” value read?
The value was 0.408%.

With `CCC1CO1` (stereo not given) as the compound, how does the “activity change, negative = cytotoxicity” value read?
Its value is -0.458%.

For `O=C(O[C@@H](C(=O)O)[C@@H](OC(=O)c1ccccc1)C(=O)O)c1ccccc1`, which “activity change, negative = cytotoxicity” value is on record?
Its value is 7.87%.

Which “activity change, negative = cytotoxicity” value does the source give for `CC(N)CN` (stereo not given) here?
The value was -2.34%.

For `CCCCC(CC)CO` (stereo not given), which “activity change, negative = cytotoxicity” value is on record?
The value was -1.1%.

With `CC(=O)CCc1ccccc1` as the compound, how does the “activity change, negative = cytotoxicity” value read?
The value was -2.38%.

With `NC(=O)c1ccccc1[N+](=O)[O-]` as the compound, how does the “activity change, negative = cytotoxicity” value read?
Its value is 4.09%.

For `CC(C)(c1cc(Br)c(OCC(Br)CBr)c(Br)c1)c1cc(Br)c(OCC(Br)CBr)c(Br)c1` (stereo not given), which “activity change, negative = cytotoxicity” value is on record?
The value was 2.89%.

Which “activity change, negative = cytotoxicity” value does the source give for `CSc1ccc(C=O)cc1` here?
Its value is -4.31%.

For `CC1(N)CCC(C(C)(C)N)CC1` (stereo not given), which “activity change, negative = cytotoxicity” value is on record?
Its value is 7.55%.

Which “activity change, negative = cytotoxicity” value does the source give for `O=[N+]([O-])c1ccc(NCCO)c(OCCO)c1` here?
Its value is -2.15%.

With `Cc1ccc(C)c([N+](=O)[O-])c1` as the compound, how does the “activity change, negative = cytotoxicity” value read?
The value was 4.47%.

Which “activity change, negative = cytotoxicity” value does the source give for `ICCc1ccccc1` here?
Its value is -0.269%.

For `C/C(C=O)=C/c1ccccc1`, which “activity change, negative = cytotoxicity” value is on record?
The value was 0.965%.

With `FC(F)(F)c1cccc(Cl)c1` as the compound, how does the “activity change, negative = cytotoxicity” value read?
The value was 1.83%.

Which “activity change, negative = cytotoxicity” value does the source give for `C/C=C(/C)C#N` here?
The value was -4.31%.

For `C=CCOC(=O)CCCCCCCC`, which “activity change, negative = cytotoxicity” value is on record?
Its value is 1.97%.

For `BrC/C=C/CBr`, which “activity change, negative = cytotoxicity” value is on record?
Its value is 5.61%.

For `CCCOCC(C)OCC(C)O` (stereo not given), which “activity change, negative = cytotoxicity” value is on record?
Its value is -0.393%.

With `Nc1cccc(O)c1` as the compound, how does the “activity change, negative = cytotoxicity” value read?
The value was -5.94%.

Which “activity change, negative = cytotoxicity” value does the source give for `Nc1cc([N+](=O)[O-])ccc1C(=O)O` here?
Its value is 3.85%.

For `NC(N)=S`, which “activity change, negative = cytotoxicity” value is on record?
The value was -1.12%.

With `CCCCCCCCN` as the compound, how does the “activity change, negative = cytotoxicity” value read?
The value was 4.61%.

With `Nc1cccc(S(=O)(=O)O)c1` as the compound, how does the “activity change, negative = cytotoxicity” value read?
Its value is 2.47%.

With `CC(C)(C)OCC1CO1` (stereo not given) as the compound, how does the “activity change, negative = cytotoxicity” value read?
Its value is -2.11%.

Which “activity change, negative = cytotoxicity” value does the source give for `O=Cc1ccc(Cl)cc1` here?
The value was 1.56%.

Which “activity change, negative = cytotoxicity” value does the source give for `CC1CCC2CC1C2(C)C` (stereo not given) here?
The value was 3.87%.

For `C(=C/c1ccccc1)/c1ccccc1`, which “activity change, negative = cytotoxicity” value is on record?
The value was -5.21%.

Which “activity change, negative = cytotoxicity” value does the source give for `CCOCCOCC` here?
The value was -3.82%.

With `Cc1cccc2ccccc12` as the compound, how does the “activity change, negative = cytotoxicity” value read?
Its value is 0.275%.

For `COC(=O)CCC(=O)OC`, which “activity change, negative = cytotoxicity” value is on record?
The value was 10.3%.

With `CC(O)CC(C)O` (stereo not given) as the compound, how does the “activity change, negative = cytotoxicity” value read?
The value was 1.1%.

Which “activity change, negative = cytotoxicity” value does the source give for `OC(CCl)CCl` here?
Its value is 1.31%.

With `NC(=S)NNC(N)=S` as the compound, how does the “activity change, negative = cytotoxicity” value read?
Its value is 0.687%.
